HT1080NT lethal = kills 2HG-producing HT-1080-NT fibrosarcoma cells. HT-1080-NT fibrosarcoma viability, CellTiter-Glo ATP luminescence, 48 h. Potency, µM (highest dose often 46.1 µM), without a hit: at the top dose activity, negative = less viability, most hits filed as cytotoxic. actives 1.6% (n = 360,000). AID 686970;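 further: NT is the 2HG producing partner of a matched IDH1 knockdown line; potency means the concentration at half of the fitted maximal effect; 0% = DMSO-treated cells and -100% = media-only wells without cells; nearly all actives have a fitted effect of over 55% in size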
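Compounds were tested in concentration-response format on HT-1080-NT cells for 48 hours at 37 degrees C. Cell viability came from CellTiter-Glo luminescence; curves were classified by r2, response magnitude and activity.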
ALOX12 inh = blocks human arachidonate 12S-lipoxygenase; P18054; purified 12hLO, xylenol orange hydroperoxide absorbance; Potency, µM (highest dose often 108 µM), inactives show at the top dose activity change, negative = inhibition, hits mostly inhibitors; actives 1.1% (n = 580,000); further: potency means the concentration at half of the fitted maximal effect
Target sequence (P18054 whole entry, looked up): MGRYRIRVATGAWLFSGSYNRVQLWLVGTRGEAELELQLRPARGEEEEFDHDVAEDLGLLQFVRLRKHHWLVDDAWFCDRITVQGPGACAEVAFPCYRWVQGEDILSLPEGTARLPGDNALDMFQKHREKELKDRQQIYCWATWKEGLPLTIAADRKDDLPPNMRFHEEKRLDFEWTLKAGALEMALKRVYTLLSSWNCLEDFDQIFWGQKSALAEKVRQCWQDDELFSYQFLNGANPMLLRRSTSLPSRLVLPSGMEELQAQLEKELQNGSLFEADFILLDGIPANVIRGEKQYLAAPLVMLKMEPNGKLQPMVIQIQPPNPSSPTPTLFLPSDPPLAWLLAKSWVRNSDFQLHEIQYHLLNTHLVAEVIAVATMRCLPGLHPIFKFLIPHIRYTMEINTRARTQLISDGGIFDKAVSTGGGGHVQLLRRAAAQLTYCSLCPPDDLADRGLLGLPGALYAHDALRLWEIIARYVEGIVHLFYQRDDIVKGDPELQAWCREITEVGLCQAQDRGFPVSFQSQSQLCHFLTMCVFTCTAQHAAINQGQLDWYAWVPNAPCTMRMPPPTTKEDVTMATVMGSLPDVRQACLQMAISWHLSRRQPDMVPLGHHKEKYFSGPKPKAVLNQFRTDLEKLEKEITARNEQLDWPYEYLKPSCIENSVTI
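Hydroperoxide product was detected by ferrous iron/xylenol orange as the 573 to 405 nm absorbance ratio. Arachidonic acid at 40 uM (final) was turned over for 30 min at room temperature by 150 nM human 12hLO, pH 7.0 Hepes buffer, after 15 min compound preincubation.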
TDP1 cell CPT = growth inhibition of DT40 Tdp1-/-;hTDP1 cells with camptothecin (screen for TDP1 inhibitors) | chicken DT40 Tdp1-/-;hTDP1 cells + 20 nM CPT, ATP luminescence, 48 h | Potency, µM (top dose mostly 46.2 µM), for the others: top-dose activity change, negative = growth inhibition, actives largely listed as inhibitors | actives 12% (n = 420,000); further: potency means the concentration at half of the fitted maximal effect; nearly all actives have a fitted effect of over 55% in size
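Chicken DT40 Tdp1-/- cells complemented with human TDP1, 400 cells/well, exposed to compounds plus 20 nM camptothecin for at least 48 h at 37 C; viability read as ATP content by CellTiter-Glo luminescence.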
HT1080 IDH1KD tx = kills HT-1080 cells with IDH1 knockdown. Potency, µM (series often up to 46.1 µM), for inactives: at the highest dose activity, negative = toxicity, usual class: cytotoxic. HT-1080 IDH1 knockdown viability, ATP luminescence, 48 h. actives 2% (n = 360,000). AID 686971;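 further: potency means the concentration at half of the fitted maximal effect; 0% = DMSO wells and -100% = cell-free medium wells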
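Luminescent ATP read-out (CellTiter-Glo, 10 min at room temperature) after 48 h compound exposure at 37 °C gave viability of IDH1-knockdown HT-1080 cells. Activity was normalised to DMSO and cell-free wells, then fitted as concentration-response curves.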
TDP1 cell noCPT = qHTS for Inhibitors of human tyrosyl-DNA phosphodiesterase 1 (TDP1): qHTS in cells in absence of CPT | DT40 Tdp1-/- hTDP1 cells, no CPT, ATP luminescence, 48 h | Potency, µM (doses to about 46.2 µM), without a hit: at the top dose activity change, negative = growth inhibition, hits mostly inhibitors | actives 15% (n = 420,000); further: potency means the concentration at half of the fitted maximal effect; nearly all actives have a fitted effect of over 55% in size
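Cells were dispensed at 400 per well, compounds added by pin tool, plates incubated ≥48 hr at 37 °C, then CellTiter-Glo added for 30 min at room temperature before luminescence reading. Line: DT40 Tdp1-/- complemented with hTDP1; camptothecin omitted.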
IL1B secr inh = blocks inflammasome-driven IL-1 beta release. THP-1 LPS/ATP IL-1B secretion, AlphaLISA, 16 h; active compounds read low. activity change, % at 57.5 µM. actives 4.7% (n = 360,000). AID 743279; in the data active means activity change below about -50%; inconclusive means mostly about -30% to -49%
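THP-1 cells pretreated 1 hr with compounds (up to 57.5 uM final), then stimulated with LPS (250 ng/mL final) plus ATP (1.25 mM final); secreted IL-1B measured by AlphaLISA after 16 hr, decreased signal indicating inhibition.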
An asterisk follows results filed as active; ? = inconclusive; . = no result shown; ! = repeats disagree; [ ] = dose if it differs, or a comment. This is one part of a sample in which hits are shown more often than they occur. Unless noted, the call rests on the fitted dose curve; in most records, active means well fitted curve in the direction sought with a large enough effect; inconclusive means small, poorly fitted or top-dose-only effect, or another doubt; inactive means no such curve, though single readings can be large; an effect the other way counts as inactive or inconclusive. Unless noted, on the % scale 0 is the no-effect control and ±100 the full control effect.

SMILES	HT1080NT lethal	ALOX12 inh	TDP1 cell CPT	HT1080 IDH1KD tx	TDP1 cell noCPT	IL1B secr inh
CCN(CC)c1ccc(S(=O)(=O)N2CCOCC2)cc1NC(=O)COC(=O)c1cccnc1SC	-1%	-9%	?	4%	16µM*	0
NS(=O)(=O)c1ccc(CCNC(=O)c2ccc([N+](=O)[O-])s2)cc1	?	-15%	16µM*	-19%	?	25
O=C(c1ccc(Br)cc1)N1CCN(c2nc3ccccc3s2)CC1	.	5%	.	.	.	.
Cn1c(=O)c2c(ncn2CC(=O)Nc2ccccc2C(=O)NC2CCCCC2)n(C)c1=O	.	-9%	.	.	.	.
CC(=O)Cn1ncc(N2CCCCC2)c(Cl)c1=O	0%	-1%	-9%	-3%	-9%	-2
O=C(O)c1ccccc1-c1c2cc(I)c(=O)c(I)c-2oc2c(I)c(O)c(I)cc12	-24%	35µM*!	?	-21%	?	-10
Cc1cccc(C(=O)Nc2sc3c(c2C(N)=O)CCCCC3)c1	.	10µM*	.	.	.	.
COC(C(=O)Nc1ccc(S(=O)(=O)N2CCCCC2)cc1)c1ccccc1 (centres undefined)	-16%	-3%	?	-7%	-22%	-11
O=S(=O)(c1cccs1)N1CN(Cc2ccco2)c2nc3ccccc3nc21	-13%	-12%	?	-15%	13µM*	-19
CCc1ccc(OCC(=O)N(Cc2ccc(C(C)C)cc2)C2CCS(=O)(=O)C2)cc1 (centres undefined)	.	1%	16µM*	.	?	.
CC(C(=O)NC(C)(C)C)N1CCC(C(=O)NCc2ccco2)CC1 (centres undefined)	.	37%	.	.	.	.
O=C(NNC(=O)c1ccc2ccccc2n1)c1ccc(O)cc1	-18%	6%	?	-28%	?	0
COc1ccc(C(=O)/C=C/C(=O)N(CC(=O)NC2CCCCC2)Cc2ccccc2)c(O)c1	3.7µM*	-11%	1.5µM*	3.7µM*	2.1µM*	-100*
N#Cc1ccc(CN2CCCc3cc(F)cc(F)c32)cc1	.	-9%	.	.	.	.
CCc1nc2sc3c(NC4CCCCC4)ncnc3c2c2c1COC(C)(C)C2	.	-2%	.	.	.	.
O=C(Nc1ccccc1Cl)c1ccccc1Cl	-5%	8%[57.4 µM]	1%	7%	-4%	-1
Cc1ccc(S(=O)(=O)N(C)CC2CCOCC2)cc1C	.	34%	.	.	.	.
COc1ccc(OC)c(CNC(=O)CCn2c(=O)c3cccn3c3ccc(F)cc32)c1	4%	-20%	?	0%	?	23
O=C(NCc1ccccc1)C1=C[C@H](c2csc3ccccc23)C[C@H](OCCCCO)O1	-5%	282%	16µM*	-12%	18µM*	-25
CCCS(=O)(=O)c1nc(S(=O)(=O)c2ccc(C)cc2)c(NCC(C)C)s1	.	-13%	?	.	21µM*	.
C=CCn1c(C)cc(C(=O)CSc2nc3ccccc3[nH]2)c1C	4%	6%	21µM*	?	9.2µM*	-65*
Cc1n[nH]c(C)c1CCCCOc1ccccc1[N+](=O)[O-]	-4%	?	21µM*	-15%	?	-13
COc1ccc(CNC(=O)c2[nH]c(C)c(C(C)=O)c2C)cc1	-4%	?	9.2µM*	-9%	?	46
CC(C)(C)CNC(=O)C1(C)CCN1C(=O)c1ccccc1CCc1ccccc1 (centres undefined)	-1%	3%	21µM*	-20%	16µM*	-18
O=C(Nc1c(NCc2ccccc2)c2ccccc2oc1=O)c1ccccc1Cl	.	-66%	.	.	.	.
SMILES	HT1080NT lethal	ALOX12 inh	TDP1 cell CPT	HT1080 IDH1KD tx	TDP1 cell noCPT	IL1B secr inh
COc1cc(/C=N/Nc2cccc(C)c2)cc(Br)c1O	?	2.8µM*	6%	?	4%	-22
COc1ccccc1NS(=O)(=O)c1cc(NC(=O)c2sc3cc(Cl)ccc3c2Cl)ccc1C	23%	-6%	?	9%	?	24
Cc1cc(C)c2cc(C#N)c(NCCCN)nc2c1	?	-10%	?	-25%	21µM*	0
COc1cc(OC)cc(-c2nc3ccccc3c(=O)n2OC(=O)c2ccccc2C)c1	?	-11%	?	?	-26%	-61*
COc1ccc(C(=O)N2CC3(C2)NC(=O)c2ccccc2O3)cc1	.	15%[176 µM]	.	.	.	.
Cc1cccc(NC(=O)[C@H](Cc2ccccc2)NC(=O)OCc2ccccc2)c1	-5%	8%	-17%	-3%	?	0
CCOC(=O)C(Cc1ccccc1)NC(=O)CNC(=O)CNC(=O)OCc1ccccc1 (centres undefined)	-19%	-12%	-3%	-7%	-23%	-88*
COc1ccc(CCNC(=O)c2cc3ccccc3oc2=O)cc1	6%	1%	10%	8%	3%	1
O=C(NC(=S)NCc1ccccc1)c1cccnc1	0%	-15%	-22%	4%	-10%	36
CC1(Cc2cc(Cl)ccc2C(F)(F)F)C(=O)Nc2ccc(S(=O)(=O)NC3CCCCC3)cc21 (centres undefined)	?	?	26µM*	?	?	-21
COc1ccc(CCN(C)CCCC(C#N)(c2cc(OC)c(OC)c(OC)c2)C(C)C)cc1OC (centres undefined)	1%	?	?	-15%	21µM*	-24
Fc1cccc(COc2ccc(-c3nnco3)cc2)c1	.	10%	.	.	.	.
CN1CCN(c2ncc3nc(CCc4ccccc4)c(=O)n(Cc4ccc(F)cc4)c3n2)CC1	.	?	?	.	15µM*	.
C1CCC(N=C(NC23CC4CC(CC(C4)C2)C3)N2CCOCC2)CC1	.	95%	.	.	.	.
Nc1[nH]c(C(=O)c2ccccc2)c(-c2ccc(Br)cc2)c1C(=O)c1ccc(Br)cc1	14%	?	-13%	5%	-14%	38
CCN1c2cc(C(=O)NC3CCCCC3)ccc2C(=O)N2CCCCCC21 (centres undefined)	.	12%	.	.	.	.
COC(=O)c1c(NC(=O)c2ccc([N+](=O)[O-])o2)sc2c1CCN(C(C)C)C2	21µM*	0%	0.58µM*	4.6µM*	0.82µM*	-97*
COc1cccc(NC(=O)CCC2CCN(C(=O)c3sccc3C)CC2)c1	-12%	-39%	21µM*	-9%	21µM*	0
CCOC(=O)N1CCN(C(=O)CCc2c(C)nc3c(c(C)nn3-c3ccc(C)c(C)c3)c2C)CC1	-4%	-5%	?	-3%	16µM*	23
Cc1cc(SCC(=O)c2ccc3c(c2)OCCO3)nc2ccccc12	.	16µM*	.	.	.	.
COc1cc(NC(=O)Cn2cccc2-c2nc(-c3ccc(F)cc3)no2)cc(OC)c1OC	.	11%	.	.	.	.
CCS(=O)(=O)N(C1CC1)C1CCOC2(CCN(C(=O)c3ccc(OC)cc3)CC2)C1 (centres undefined)	.	45%	.	.	.	.

Compound activity deposited in PubChem by National Center for Advancing Translational Sciences (NCATS).
